Compounds with a hit are over-represented: about 2.1% of the library has one in this group of screens.
U2OS ROS induce: cancer cell ROS induction | U2OS ROS induction, H2DCF-DA fluorescence | ROS induction (% of piperlongumine), % at 10 µM | 2% of 46,000 active; in the data active means ROS induction above about 79%, passing the limit was not always enough;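 further: 0% = DMSO vehicle median and 100% = reference compound median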
YB-1 expression: YB-1 expression inhibition; U2OS, qRT-PCR YB-1 vs CDIP delta delta Cp, 16 h; hits give high values; zero = DMSO, each unit about twofold; 0.37% of 30,000 active; delta delta Cp (YB-1 minus CDIP) (no concentration beside the values);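 active means delta delta Cp rounded down to an integer at or above 3, about 3 SD of DMSO wells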;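 further: higher means less YB-1 transcript or more CDIP transcript relative to DMSO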
* hit, by the source's call; nt = no result given.

SMILES	U2OS ROS induce	YB-1 expression
C[C@@H]1CN([C@@H](C)CO)C(=O)c2cc(NC(=O)Cc3cn(C)c4ccccc34)ccc2O[C@@H]1CN(C)Cc1ccccc1	13.4	-0.449
CCOC(=O)c1sc2nc(SCC(=O)C(C)(C)C)n(N)c(=O)c2c1C	-3.7	nt
O=C(Cn1cnc2c(nnn2-c2cccc(Cl)c2)c1=O)NC1CCCCC1	-18.0	nt
Clc1ccc2oc(-c3ccccc3)cc(=NCC3CCCO3)c2c1 (stereo not given)	45.4	nt
C=CCNc1sc2c(N)nc(N)nc2c1C#N	4.7	nt
O=c1sc2ccccc2n1Cc1nnc(SCc2ccccn2)n1-c1cccc(Cl)c1	6.6	nt
CC1(C)CC(=O)N(CC(=O)N2CCN(c3cccc(C(F)(F)F)c3)CC2)c2ccccc2S1	4.9	nt
CC(=O)Nc1nonc1-c1nc2ccccc2n1Cc1ccccc1Br	11.5	nt
CCOC(=O)c1cc(-c2ccnn2S(=O)(=O)c2cccc(C(F)(F)F)c2)on1	183.9*	nt
COc1ccc(S(=O)(=O)N(C)C[C@H]2Oc3ccc(NC(=O)Nc4ccc(F)cc4)cc3C(=O)N([C@@H](C)CO)C[C@H]2C)cc1	7.6	0.124
CCc1ccc(OCC(=O)Nc2sc3c(c2C(=O)OC)CCCC3)cc1	-11.0	nt
CC(C)NC(=O)Cn1c(=O)c2cccn2c2cccnc21	-19.6	nt
O=S(=O)(c1ccc(Cc2ccc(S(=O)(=O)N3CCCCC3)cc2)cc1)N1CCCCC1	67.6	nt
CC(=O)O[C@H]1[C@H](Oc2ccccc2COC(=O)C2(O)C=CCCC2=O)O[C@H](CO)[C@@H](O)[C@@H]1O (stereo not given in full)	-5.2	-0.463
CC(C)NC(=O)N(C)C[C@@H]1Oc2ncc(-c3cc4ccccc4o3)cc2C(=O)N([C@H](C)CO)C[C@@H]1C	-5.6	-0.208
Cc1csc(/C=C2\CCc3c(cnc4ccc5ccccc5c34)C2=O)c1	2.0	nt
COc1ccc(N2C(=O)c3c(c4ccccc4n3C)C2c2cccc(OC)c2)cc1 (stereo not given)	35.9	nt
O=S(=O)(NCc1ccc(-c2cccs2)cc1)c1ccc(N2CCOCC2)nc1	2.4	nt
COc1ccc2c(c1)C(=O)/C(=C/c1ccc(N(C)C)cc1)CC2	121.9*	nt
CCNC(=S)Nc1sc2c(c1C#N)CCC(C)C2 (stereo not given)	166.9*	-0.137
COc1cc(/C=C2\SC(=S)NC2=O)ccc1OCc1cccc2ccccc12	21.7	nt
COC(=O)C[C@H]1C(C)(C)[C@@H](OC(C)=O)[C@@H]2CC3=C4CC(=O)O[C@@H](c5ccoc5)[C@]4(C)CCC3[C@@]1(C)C2=O (stereo not given in full)	20.2	-0.0961
O=C(c1cnn(-c2ccccc2)c1-n1cccc1)N1CCc2ccccc21	5.3	nt
Cc1ccc(C(C)C)c(OCC(=O)Nc2cc(-c3nc4ncccc4o3)ccc2C)c1	-3.6	nt
Cc1ccc(S(=O)(=O)Nc2ccc3c(c2)C(=O)N([C@@H](C)CO)C[C@H](C)[C@@H](CN(C)Cc2ccc(Oc4ccccc4)cc2)O3)cc1	109.9*	0.133
SMILES	U2OS ROS induce	YB-1 expression
COc1ccc(S(=O)(=O)Nc2cccc3c2O[C@@H](CN(C)Cc2ccc(Oc4ccccc4)cc2)[C@H](C)CN([C@H](C)CO)C3=O)cc1	19.5	-0.814
CC1CCCCN1C(=O)c1cc2nc(-c3ccc(Cl)cc3)cc(C(F)(F)F)n2n1 (stereo not given)	-2.1	nt
C[C@@H]1CN([C@H](C)CO)C(=O)Cc2cc(NC(=O)Cc3cn(C)c4ccccc34)ccc2O[C@@H]1CN(C)Cc1ccc(-c2ccccc2)cc1	109.1*	-0.119
CC(C)Cc1ccc(C(C)C(=O)NC(C)Cc2c[nH]c3ccccc23)cc1 (stereo not given)	-10.8	nt
C[C@@H]1CN([C@@H](C)CO)C(=O)Cc2cc(NC(=O)Nc3cccc4ccccc34)ccc2O[C@@H]1CN(C)C(=O)Nc1ccc(C(F)(F)F)cc1	161.9*	0.257
C[C@@H]1CN([C@@H](C)CO)C(=O)c2cc(N(C)C)ccc2O[C@@H]1CN(C)Cc1ccc(-c2ccccc2)cc1	-1.9	0.37
COc1ccc(-c2cc3cc(OC)c(OC)cc3c(Cc3ccccc3)n2)cc1	154.7*	-0.0934
CN1CCN(NC(=O)CCN2C(=O)/C(=C\c3ccccc3)SC2=S)CC1	4.1	-0.0177
COc1ccc(CN(C)C[C@@H]2Oc3ccc(NC(=O)CCN4CCOCC4)cc3CC(=O)N([C@H](C)CO)C[C@H]2C)cc1	120.9*	0.2
Cc1ccc(C(=O)NCCc2nnc3ccc(SCC(=O)NC4CCCCC4)nn23)cc1	-2.5	nt
FC(F)(F)c1cc(-c2ccccc2)nc2c(-c3ccccc3)cnn12	13.8	nt
C[C@@H]1CN([C@@H](C)CO)C(=O)c2cc(NC(=O)Nc3cccc4ccccc34)ccc2O[C@@H]1CN(C)C(=O)Nc1ccc(C(F)(F)F)cc1	41.7	-0.223
C[C@H](CO)N1C[C@H](C)[C@H](CN(C)Cc2ccc(Oc3ccccc3)cc2)Oc2ccc(NC(=O)Cc3cn(C)c4ccccc34)cc2CC1=O	5.0	-0.0802
Cc1ccc(-c2cc(C(F)(F)F)n3nc(C(=O)Nc4ccn(Cc5ccccc5)n4)cc3n2)cc1C	8.3	nt
Cc1cc(C(=O)Nc2cccc3c2O[C@H](CN(C)Cc2ccc(-c4ccccc4)cc2)[C@@H](C)CN([C@@H](C)CO)C3=O)n(C)n1	214.2*	-0.347
CC(C)NC(=O)N(C)C[C@@H]1Oc2ncc(/C=C/c3ccccc3)cc2C(=O)N([C@H](C)CO)C[C@@H]1C	15.3	-1.35
COc1cc(OC)c(O[C@@H]2O[C@H](COC(=O)c3cc(O)c(O)c(O)c3)[C@@H](O)[C@H](O)[C@H]2O)c(OC)c1	4.2	5.57*
Cc1cc(C(=O)Nc2cccc3c2O[C@@H](CN(C)Cc2ccc(-c4ccccc4)cc2)[C@H](C)CN([C@H](C)CO)C3=O)n(C)n1	77.5*	0.157
Cc1c(-c2ccccc2OC(=O)c2ccccc2)[nH]c2ccccc12	-8.2	nt
C[C@@H]1CN([C@@H](C)CO)C(=O)c2cc(NC(=O)C3CCCCC3)ccc2O[C@@H]1CN(C)Cc1ccc(Oc2ccccc2)cc1	10.4	-0.676
COc1cc(Br)cc(/C=N/N(CCO)C2=NS(=O)(=O)c3ccccc32)c1OC	115.1*	nt
C[C@H]1CN([C@@H](C)CO)C(=O)c2cccc(NC(=O)C3CCCCC3)c2O[C@H]1CN(C)Cc1ccc(Oc2ccccc2)cc1	34.2	0.302
CC(C)NC(=O)N(C)C[C@@H]1Oc2ncc(-c3cccc(C(F)(F)F)c3)cc2C(=O)N([C@H](C)CO)C[C@@H]1C	51.2	-0.15
C[C@@H]1CCCCO[C@@H](CN(C)C(=O)C2CCCCC2)[C@@H](C)CN([C@H](C)CO)C(=O)c2cc(NS(=O)(=O)c3ccccc3)ccc2O1	109.7*	-0.452
CN(Cc1ccccc1)S(=O)(=O)c1ccc2c(c1)SCC(=O)N2	14.1	nt
SMILES	U2OS ROS induce	YB-1 expression
COc1ccc(S(=O)(=O)Nc2ccc3c(c2)C(=O)N([C@@H](C)CO)C[C@H](C)[C@@H](CN(C)Cc2ccc(-c4ccccc4)cc2)O3)cc1	127.9*	0.0845
COc1ccc(CC(=O)N2c3ccccc3CCc3ccccc32)cc1	-11.4	nt
COc1ccc(-c2oc3ncn(CC(C)C)c(=N)c3c2-c2ccc(OC)cc2)cc1	94.4*	nt
C[C@@H]1CN([C@@H](C)CO)C(=O)c2cc(NS(=O)(=O)c3ccc(Cl)cc3)ccc2O[C@@H]1CN(C)Cc1ccccc1	1.7	-0.0605
COc1ccc2cc(C(C)C(=O)Nc3cc(Cl)cc(Cl)c3)ccc2c1 (stereo not given)	-14.2	nt
O=c1[nH]nc(SCc2nnc(-c3ccc(Cl)cc3)o2)n1C1CCCCC1	-1.1	nt
Cc1noc(C)c1S(=O)(=O)Nc1cccc2c1O[C@@H](CN(C)S(=O)(=O)c1ccc(Cl)cc1)[C@@H](C)CN([C@@H](C)CO)C2=O	5.8	-0.0747
Cc1ccc(S[C@]2(C(=O)NC(C)C)CC(=O)N(C(C)C)[C@@H]2c2ccc(CO)cc2I)cc1	176.1*	-0.337
COc1ccc(NC(=O)OCC23COCN2COC3)cc1	-8.5	nt
